Only some compounds are listed: those with a hit (about 28% of all), similar ones and a draw of the others.
D1 allo mod – D1 dopamine receptor (human) allosteric modulation. AID 641. P21728. 58,000 compounds, 5.9% hits. HEK293 D1, CRE-luciferase, dopamine EC30 potentiation; actives deviate in either direction. B-score at 10 µM;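 active means luminescence count or its row- and column-corrected plate score outside the 99.7% band of the plate's sample wells, on either side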
hDAT+cocaine – changed human dopamine transporter uptake under cocaine IC80 | LLC-PK1 hDAT cells, [14C]-dopamine uptake with cocaine IC80; actives deviate in either direction | Q01959 | B-score at 10 µM | 110,000 compounds, 1.3% hits;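 active means Z score or B-score, a plate-position-corrected score, falls beyond the plate's 99.7% confidence bounds, in either direction; inactive means both scores lie inside the 99.7% bounds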;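 further: scored against the spread of the other compound wells on the same plate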
CYP2C9 inhib – blocks human cytochrome P450 2C9; P11712; CYP2C9 Supersomes, luciferin-H conversion, luminescence; inhibition, % at 5 µM; 96,000 compounds, 20% hits;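 active means blocking of liver enzyme CYP2C9 beyond about 50% at 5 µM, limit read from the data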
Target sequence (P11712 whole entry, looked up): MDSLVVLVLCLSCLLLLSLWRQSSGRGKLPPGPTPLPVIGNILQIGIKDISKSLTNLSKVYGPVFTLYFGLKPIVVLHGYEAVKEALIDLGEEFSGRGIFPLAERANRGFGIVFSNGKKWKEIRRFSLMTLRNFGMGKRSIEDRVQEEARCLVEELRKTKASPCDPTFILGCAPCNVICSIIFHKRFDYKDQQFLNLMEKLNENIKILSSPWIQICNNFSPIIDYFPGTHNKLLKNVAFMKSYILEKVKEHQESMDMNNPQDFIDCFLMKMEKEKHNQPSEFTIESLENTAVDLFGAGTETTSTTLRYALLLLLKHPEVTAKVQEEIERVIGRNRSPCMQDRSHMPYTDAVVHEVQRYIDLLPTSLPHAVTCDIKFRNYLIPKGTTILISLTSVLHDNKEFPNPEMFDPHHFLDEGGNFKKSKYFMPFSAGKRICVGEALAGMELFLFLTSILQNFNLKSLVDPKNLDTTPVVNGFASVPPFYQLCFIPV
CYP2C9 activ – activators of human CYP2C9; recombinant CYP2C9, luciferin-H conversion, luminescence; stronger effect = higher value; factor 1 = untreated enzyme, 0 = blocked; activation factor at 5 µM; 96,000 compounds, 1.4% hits;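 active means activation factor of 2 or more for CYP2C9 at a 5 µM dose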;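 further: 0 = sulfaphenazole-blocked wells and 1 = vehicle-only wells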
CYP2C19 activ – activators of human cytochrome P450 2C19; P33261; recombinant CYP2C19, luciferin-H EGE luminescence; stronger effect = higher value; 0 = fully inhibited enzyme, 1 = untreated enzyme; activation factor at 5 µM; 96,000 tested, under 10 active;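 active means activation factor of at least 2 at 5 µM in the primary screen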;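 further: 0 = wells with 2.5 mM tranylcypromine and 1 = vehicle-only wells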
CYP2C19 inhib – human CYP2C19 inhibition | CYP2C19 Supersomes, luciferin-H EGE luminescence, 30 min | 96,000 compounds, 21% hits | inhibition, % at 5 µM | P33261;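 active means CYP2C19 inhibition above a set limit at 5 µM in the primary screen, cut at about 50% in these data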;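 further: plate controls were negative control wells for no effect and 2.5 mM tranylcypromine positive control for full effect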
An asterisk follows results filed as active; nt = no result given.

SMILES	D1 allo mod	hDAT+cocaine	CYP2C9 inhib	CYP2C9 activ	CYP2C19 activ	CYP2C19 inhib
Cc1ccc(-n2ncc3c(=O)n(CC(=O)NCC4CCCO4)cnc32)cc1 (configuration not stated)	nt	-0.05	-4	1	1.1	-6
O=C(c1ccc(Br)o1)N1CCN=C1SCc1cccc(F)c1	-0.022	-0.04	59*	0.4	0.1	91*
COc1ccc2nc(C)c3c(c2c1)OC(C)C3 (configuration not stated)	-1.9	-0.096	11	0.9	0.9	15
O=C(c1ccc(Cl)cc1)N1CCCC(c2ccccc2)=N1	nt	-0.15	20	0.8	0.7	29
O=C(Nc1ccc(N2CCN(C(=O)c3ccccc3)CC2)c(Cl)c1)c1ccc(Br)o1	-0.83	0.13	51*	0.5	0.6	37
Cc1ccc(N(CC(=O)Nc2cccc(C)c2)S(=O)(=O)c2cccc3nonc23)cc1	2.3	1.9	89*	0.1	0.4	55*
COC(=O)C(NC(C)=O)(Nc1nc(C)cs1)C(F)(F)F (configuration not stated)	nt	0.079	19	0.8	0.9	10
CCN(CC)S(=O)(=O)c1ccc(NC(=O)CN(c2cccc(C)c2)S(C)(=O)=O)cc1	nt	1.1	nt	nt	nt	nt
N#Cc1nc(COc2ccccc2)oc1NCCCn1ccnc1	0.1	0.051	95*	0	0	100*
COc1cc(C)nc(N(C)S(=O)(=O)c2ccccc2Cl)n1	nt	-2.2	23	0.8	0.3	73*
Cc1onc(-c2ccccc2Cl)c1C(=O)N1CCCc2ccccc21	-0.66	-0.72	16	0.8	0.3	68*
CC(C)OC(=O)C(C)Oc1ccc(C(=O)NCCc2ccccc2)cc1 (configuration not stated)	nt	-7.1*	18	0.8	0.8	15
Cc1onc(-c2ccccc2Cl)c1C(=O)Nc1c(C)n(C)n(-c2ccccc2)c1=O	0.29	-0.2	-3	1	1	0
CCc1ccc(NC(=O)CCn2c(=O)oc3ccccc32)cc1	1.3	-0.38	58*	0.4	0.8	24
CCC(Sc1nc2cc3c(cc2c(=O)n1Cc1ccco1)OCO3)C(=O)NCCOC (configuration not stated)	nt	0.25	26	0.7	0.6	39
CCS(=O)(=O)c1ccc2oc(SCC(=O)NC(C)C3CC4CCC3C4)nc2c1 (configuration not stated)	nt	-0.51	24	0.8	0.9	10
CSc1ncccc1C(=O)OCc1ccccc1	nt	1.3	-43	1.4	0.7	25
CCOC(=O)C1=C(C)NC(=O)NC1c1ccc(OCCO)c(OC)c1 (configuration not stated)	-0.037	-0.045	-2	1	1.1	-7
CC(C)CCn1cnc2c([nH]c3cccc(Cl)c32)c1=O	0.86	-1.5	50*	0.5	0.7	27
c1ccc(CSc2ncnc3c2cnn3Cc2ccccc2)cc1	nt	-0.41	19	0.8	0.9	12
CCOc1ccc(OCc2ccc(C(=O)N3CCc4ccccc4C3)o2)cc1	nt	1.3	31	0.7	0.5	51*
CCOC(=O)c1sc2nc(C(C)C)c3c(c2c1N)CC(C)(C)OC3	nt	-0.96	69*	0.3	0.9	5
Cn1c(SCC(=O)c2ccc3c(c2)OCO3)nnc1-c1ccccn1	0.077	-0.68	15	0.8	0.5	52*
Nc1ncnc2c1nc(Br)n2[C@@H]1O[C@@H]2COP(=O)(O)O[C@H]2[C@H]1O	nt	0.22	nt	nt	nt	nt
CCSc1nnc(NC(=O)c2ccccn2)s1	-5.8*	0.087	22	0.8	0.8	22
CC1=NC(C)Cc2ccccc21 (configuration not stated)	-0.46	-0.22	-2	1	1.1	-10
CCCC(=O)NC(=S)Nc1ccccc1F	nt	0.2	29	0.7	0.6	42
Cc1ccccc1NC(=O)CSC(N)=O	-0.094	-0.3	7	0.9	0.8	16
